# In PMC5540273 (PLoS ONE, 2017):
# Like-named read-outs stand apart in the source and are kept apart here.
# What was measured:
# [1] = system: BMX; conditions: concentration: 1 μM,replicates: in singlicate; n = 1
# [2] = system: BRAF; conditions: concentration: 1 μM,replicates: in singlicate; n = 1
# [3] = system: T1, BRK; conditions: concentration: 1 μM,replicates: in singlicate; n = 1
# T1 construct: gene PTK6
# [4] = system: BRSK1; conditions: concentration: 1 μM,replicates: in singlicate; n = 1
# [5] = system: BRSK2; conditions: concentration: 1 μM,replicates: in singlicate; n = 1
# [6] = system: BTK; conditions: n = 1
# [7] = system: BUB1; conditions: concentration: 1 μM,replicates: in singlicate; n = 1
# [8] = system: CAMK1B; conditions: concentration: 1 μM,replicates: in singlicate; n = 1
# [9] = system: CAMK1D; conditions: concentration: 1 μM,replicates: in singlicate; n = 1
# [10] = system: CAMK1G; conditions: concentration: 1 μM,replicates: in singlicate; n = 1
# [11] = system: CAMK1; conditions: concentration: 1 μM,replicates: in singlicate; n = 1
# [12] = system: CAMK2A; conditions: concentration: 1 μM,replicates: in singlicate; n = 1
# [13] = system: CAMK2B; conditions: concentration: 1 μM,replicates: in singlicate; n = 1
# [14] = system: CAMK2D; conditions: concentration: 1 μM,replicates: in singlicate; n = 1
# [15] = system: CAMK2G; conditions: concentration: 1 μM,replicates: in singlicate; n = 1
# [16] = system: CAMK4; conditions: concentration: 1 μM,replicates: in singlicate; n = 1
# [17] = system: CAMKK1; conditions: concentration: 1 μM,replicates: in singlicate; n = 1
# [18] = system: CAMKK2; conditions: concentration: 1 μM,replicates: in singlicate; n = 1
# [19] = system: CASK; conditions: concentration: 1 μM,replicates: in singlicate; n = 1
# [20] = system: T2, CDC2L1; conditions: concentration: 1 μM,replicates: in singlicate; n = 1
# T2 construct: gene CDK11B
# [21] = concentration: 1 μM,replicates: in singlicate
# 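Note: KINOMEscan kinase panel screen.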
compound,measurement,setting,value
Cn1cc(-c2cccc3c(N)c(C(N)=O)nnc23)cn1,%Inh,[1],15%
same,%Inh,[2],30%
same,%Inh,[3],8%
same,%Inh,[4],11%
same,%Inh,[5],18%
same,%Inh,[6]; 1 µM,86%
same,%Inh,[7],32%
same,%Inh,[8],0%
same,%Inh,[9],29%
same,%Inh,[10],7%
same,%Inh,[11],33%
same,%Inh,[12],7%
same,%Inh,[13],2%
same,%Inh,[14],15%
same,%Inh,[15],0%
same,%Inh,[16],0%
same,%Inh,[17],5%
same,%Inh,[18],6%
same,%Inh,[19],4%
same,%Inh,[20],1%
CCOC(=O)N1CCC(n2cnc(-c3ccc(F)cc3)c2-c2ccnc(N)n2)CC1 [SB-219952],%Inh,[1],13%
same,%Inh,[2],14%
same,%Inh,[3],0%
same,%Inh,[4],0%
same,%Inh,[5],19%
same,%Inh,[6]; [21],32%
same,%Inh,[7],0%
same,%Inh,[8],48%
same,%Inh,[9],3%
same,%Inh,[10],0%
same,%Inh,[11],0%
same,%Inh,[12],0%
same,%Inh,[13],0%
same,%Inh,[14],0%
same,%Inh,[15],8%
same,%Inh,[16],12%
same,%Inh,[17],0%
same,%Inh,[18],0%
same,%Inh,[19],0%
same,%Inh,[20],11%
O=C(Nc1ccc(Oc2ccc3nc(NC(=O)C4CC4)cn3n2)c(F)c1)c1cccn(-c2ccccc2)c1=O,%Inh,[1],46%
same,%Inh,[2],41%
same,%Inh,[3],72%
same,%Inh,[4],3%
same,%Inh,[5],5%
same,%Inh,[6]; [21],0%
same,%Inh,[7],0%
same,%Inh,[8],0%
same,%Inh,[9],14%
same,%Inh,[10],0%
same,%Inh,[11],5%
same,%Inh,[12],1%
same,%Inh,[13],0%
same,%Inh,[14],3%
same,%Inh,[15],2%
same,%Inh,[16],21%
same,%Inh,[17],11%
same,%Inh,[18],1%
same,%Inh,[19],3%
same,%Inh,[20],13%
O=C(Nc1ccccc1)c1cccc(Oc2ccc3nccn3n2)c1,%Inh,[1],17%
same,%Inh,[2],3%
same,%Inh,[3],0%
same,%Inh,[4],7%
same,%Inh,[5],0%
same,%Inh,[6]; [21],0%
same,%Inh,[7],0%
same,%Inh,[8],0%
same,%Inh,[9],0%
same,%Inh,[10],0%
same,%Inh,[11],0%
same,%Inh,[12],0%
same,%Inh,[13],12%
same,%Inh,[14],14%
same,%Inh,[15],0%
same,%Inh,[16],0%
same,%Inh,[17],6%
same,%Inh,[18],0%
same,%Inh,[19],8%
same,%Inh,[20],96%
CCNCC(Cc1ccccc1)NC(=O)c1cc(Br)c(-c2ccnc3[nH]ccc23)s1.Cl.Cl (stereo not shown) [GSK1383280],%Inh,[1],3%
same,%Inh,[2],0%
same,%Inh,[3],34%
same,%Inh,[4],0%
same,%Inh,[5],0%
same,%Inh,[6]; [21],0%
same,%Inh,[7],31%
same,%Inh,[8],28%
same,%Inh,[9],32%
same,%Inh,[10],11%
same,%Inh,[11],41%
same,%Inh,[12],0%
same,%Inh,[13],0%
same,%Inh,[14],23%
same,%Inh,[15],34%
same,%Inh,[16],21%
same,%Inh,[17],19%
same,%Inh,[18],25%
same,%Inh,[19],0%
same,%Inh,[20],16%
CCn1c(-c2nonc2N)nc2cncc(Br)c21 [SB-738004],%Inh,[1],27%
same,%Inh,[2],0%
same,%Inh,[3],10%
same,%Inh,[4],0%
same,%Inh,[5],0%
same,%Inh,[6]; [21],47%
same,%Inh,[7],93.7%
same,%Inh,[8],34%
same,%Inh,[9],15%
same,%Inh,[10],16%
same,%Inh,[11],14%
same,%Inh,[12],27%
same,%Inh,[13],29%
same,%Inh,[14],27%
same,%Inh,[15],14%
same,%Inh,[16],0%
same,%Inh,[17],25%
same,%Inh,[18],17%
same,%Inh,[19],29%
same,%Inh,[20],0%
C[C@@H]1CNc2c(sc3ccc4nc(-c5ccncc5)ccc4c23)C(=O)N1,%Inh,[1],0%
same,%Inh,[2],0%
same,%Inh,[3],0%
same,%Inh,[4],64%
same,%Inh,[5],59%
same,%Inh,[6]; [21],0%
same,%Inh,[7],77%
same,%Inh,[8],0%
same,%Inh,[9],25%
same,%Inh,[10],0%
same,%Inh,[11],19%
same,%Inh,[12],25%
same,%Inh,[13],23%
same,%Inh,[14],22%
same,%Inh,[15],14%
same,%Inh,[16],13%
same,%Inh,[17],27%
same,%Inh,[18],47%
same,%Inh,[19],0%
same,%Inh,[20],4%
Cc1ccc(CC(=O)N2CCc3cc(-c4cn(C)c5ncnc(N)c45)ccc32)cc1 [GSK2634758],%Inh,[1],12%
same,%Inh,[2],0%
same,%Inh,[3],78%
same,%Inh,[4],2%
same,%Inh,[5],0%
same,%Inh,[6]; [21],15%
same,%Inh,[7],12%
same,%Inh,[8],0%
same,%Inh,[9],19%
same,%Inh,[10],23%
same,%Inh,[11],7%
same,%Inh,[12],0%
same,%Inh,[13],0%
same,%Inh,[14],16%
same,%Inh,[15],22%
same,%Inh,[16],0%
same,%Inh,[17],5%
same,%Inh,[18],19%
same,%Inh,[19],7%
same,%Inh,[20],0%
